This is a sample that favours compounds with a hit; in the whole collection about 6.8% have one here.
T cruzi growth-1: blocks T. cruzi growth in NIH3T3 culture | T. cruzi beta-gal in NIH3T3, GalScreen luminescence, 90 h | inhibition, % at 8.34 µM | 77,000 compounds, 5.9% hits | AID 624255;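 active = mean inhibition above about 93%, with at least 55% of replicates each passing it, limit read from the data, passing the limit was not always enough; inconclusive = only one of those two conditions holds; inactive = neither condition holds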
Pf Dd2 growth: blocks growth of Plasmodium falciparum Dd2 parasites; P. falciparum Dd2 growth, SYBR Green, 72 h; stronger effect = lower value; activity change, % at 10 µM; 94,000 compounds, 2.3% hits; in the data active = activity change below about -80%; inconclusive = no clear call, values can overlap the other calls
C diff HTS: inhibitors of Clostridium difficile growth; AID 1259249; Clostridium difficile clinical isolate growth, OD600, 24 h; stronger effect = lower value; growth activity, negative = inhibition, % at 16 µg/mL (by protocol); 86,000 compounds, 0.25% hits;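 active = mean growth activity at or below -80% and every replicate also at or below -80%; inconclusive = mean at or below -80% but some replicate above -80%; inactive = mean growth activity above -80%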;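 note: 0% = DMSO wells and -100% = levofloxacin 16 µg/mL wells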
T cruzi growth-2: Trypanosoma cruzi proliferation inhibition. shares compounds with T cruzi growth-1. T. cruzi beta-gal in NIH3T3, GalScreen luminescence, 90 h. inhibition, % at 8.35 µM. 5,600 compounds, 72% hits. AID 651739;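 active = mean replicate inhibition above about 95% and at least 55% of replicates individually reaching it, limit read from the data; inconclusive = only one of the two criteria is met; inactive = neither criterion is met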
T cruzi growth-3: blocks T. cruzi growth in NIH3T3 host cells | shares compounds with T cruzi growth-1 | T. cruzi beta-gal in NIH3T3, GalScreen luminescence, 90 h | inhibition, % at 2.09 µM | 5,600 compounds, 21% hits | AID 651740;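 active = mean inhibition above about 95%, with at least 55% of replicates also reaching it, limit read from the data; inconclusive = meets just one of the two conditions; inactive = meets neither condition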;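 note: plate controls were neutral control median for no effect and positive control median for full effect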
3T3 cytotox: cytotoxicity in mouse NIH/3T3 fibroblasts; shares compounds with T cruzi growth-1; NIH/3T3 viability, CellTiter-Glo ATP luminescence, 90 h; cytotoxicity (signal decrease), % at 8.35 µM; 5,600 compounds, 14% hits; AID 651742;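 active = mean signal decrease across replicates above about 35% based on untreated-well scatter, with enough replicates individually passing, limit read from the data; inconclusive = no rule stated though some were filed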;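 note: 0% = median of neutral control wells and 100% = median of positive control wells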
NIH3T3 tox 2: NIH/3T3 (mouse) viability loss | shares compounds with T cruzi growth-1 | NIH/3T3 viability, CellTiter-Glo ATP luminescence, 90 h | inhibition, % at 24.9 µM | 5,600 compounds, 56% hits | AID 651744;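 active = mean loss of cell viability signal at or above a set limit, and enough replicates individually reaching it; inconclusive = meets only the mean limit or only the replicate share; inactive = meets neither condition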;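 note: 0% = median of neutral control wells and 100% = median of positive control wells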
* = called active by the depositor; u = inconclusive; x = not tested or not shown; ! = not active in a repeat.

SMILES	T cruzi growth-1	Pf Dd2 growth	C diff HTS	T cruzi growth-2	T cruzi growth-3	3T3 cytotox	NIH3T3 tox 2
COc1ccc(S(=O)(=O)Nc2ccc3c(c2)C(=O)N([C@@H](C)CO)C[C@H](C)[C@H](CN(C)CC2CCCCC2)OCCCC[C@@H](C)O3)cc1	38	-36	-6	x	x	x	x
COc1ccc(S(=O)(=O)N2CCCCN3[C@H](CO)[C@@H](c4ccc(C#CC(C)C)cc4)[C@@H]3C2)cc1	96*	-17	1	101*	75	21	20
CN1c2ccc(-c3ccccc3F)cc2[C@H]2[C@H](CCN2S(=O)(=O)c2ccc(F)cc2)[C@H]1CO	102*	11	0	100*	55	25	72*
C[C@H](O)C#Cc1cnc2c(c1)C(=O)N([C@@H](C)CO)C[C@@H](C)[C@H](CN(C)C(=O)CN1CCOCC1)O2	56	31	1	x	x	x	x
CCc1cnc(N2[C@H](C#N)[C@H](c3ccc(C4=CCCCC4)cc3)[C@H]2CO)s1	93	-25	-1	x	x	x	x
C[C@@H]1CN([C@@H](C)CO)C(=O)c2cc(NC(=O)NC3CCCCC3)ccc2O[C@@H](C)CCCCO[C@@H]1CN(C)C(=O)Nc1ccccc1	14	-54	x	x	x	x	x
Cc1noc(C)c1S(=O)(=O)N(C)C[C@@H]1OCCCC[C@@H](C)Oc2ccc(NC(=O)Nc3ccc(F)cc3)cc2C(=O)N([C@@H](C)CO)C[C@H]1C	86	-31	-4	x	x	x	x
C/C=C/c1cnc2c(c1)C(=O)N([C@H](C)CO)C[C@@H](C)[C@@H](CN(C)Cc1cccc(C(=O)O)c1)O2	x	-23	9	x	x	x	x
CO[C@@H]1CN(C)C(=O)c2cc(NC(C)=O)ccc2OC[C@H](C)N(C(=O)C2CCOCC2)C[C@@H]1C	x	3	x	x	x	x	x
C[C@H](CO)N1C[C@H](C)[C@@H](CN(C)Cc2ccc(C(=O)Nc3ccccc3N)cc2)Oc2c(NS(=O)(=O)c3ccc(F)cc3)cccc2C1=O	x	-44	4	x	x	x	x
O=C(C[C@@H]1CC[C@@H]2[C@H](COC[C@@H](O)CN2C(=O)Nc2ccc(Cl)c(Cl)c2)O1)NCc1ccncc1	127*	-8	-96*!	74	-8	4	u
CCS(=O)(=O)N[C@H]1C=C[C@@H](CC(=O)N2CCCCC2)O[C@H]1CO	-22	20	x	x	x	x	x
CCCNC(=O)Nc1ccc2c(c1)C(=O)N(C)C[C@H](OC)[C@H](C)CN(Cc1ccccc1)[C@@H](C)CO2	36	x	x	x	x	x	x
COc1ccc(C#Cc2ccc([C@@H]3[C@@H](CO)N4CCCCN(C(=O)Nc5ccccc5F)C[C@@H]34)cc2)cc1	127*	-91*	-4	99*	114*	-42	51*
C[C@@H]1CN([C@@H](C)CO)C(=O)c2cc(C#Cc3ccccn3)cnc2O[C@H]1CN(C)Cc1cncnc1	105*	22	2	102*	35	-13	18
C[C@@H]1CN([C@H](C)CO)C(=O)Cc2cc(NS(C)(=O)=O)ccc2O[C@H]1CN(C)Cc1ccc(C(F)(F)F)cc1	52	8	2	x	x	x	x
Cc1noc(C)c1NC(=O)Nc1ccc2c(c1)C(=O)N(C)[C@H]1CC[C@H](CC(=O)N(C)C)O[C@H]1CO2	2	5	-3	x	x	x	x
C[C@@H]1CCCCO[C@@H](CN(C)Cc2ccc3c(c2)OCO3)[C@H](C)CN([C@@H](C)CO)C(=O)c2cc(NS(=O)(=O)c3ccc(Cl)cc3)ccc2O1	34	1	x	x	x	x	x
CO[C@H]1CN(C)C(=O)c2ccc(NC(C)=O)cc2OC[C@@H](C)N(Cc2ccncc2)C[C@@H]1C	7	15	0	x	x	x	x
O=C(Nc1cc(F)ccc1F)N1CCCCN2[C@H](CO)[C@H](c3ccc(-c4cccnc4)cc3)[C@@H]2C1	62	8	2	x	x	x	x
CC(=O)N1CCCCN2[C@H](CO)[C@H](c3ccc(-c4ccncc4)cc3)[C@H]2C1	30	38	-8	x	x	x	x
C[C@@H]1CN([C@@H](C)CO)C(=O)Cc2cc(NC(=O)Nc3cccc4ccccc34)ccc2O[C@H]1CN(C)Cc1ccc(-c2ccccc2)cc1	107*	-43	5	102*	106*	11	6
C[C@@H]1CCCCO[C@@H](CN(C)Cc2ccc(Cl)c(Cl)c2)[C@H](C)CN([C@@H](C)CO)C(=O)c2cc(NC(=O)Cc3ccccc3)ccc2O1	63	-66	5	x	x	x	x
C[C@H]1CCCCO[C@@H](CN(C)C(=O)Nc2ccccc2)[C@@H](C)CN([C@@H](C)CO)C(=O)c2cc(NC(=O)NC3CCCCC3)ccc2O1	98*	-21	x	u	14	-9	-14
C[C@@H]1CCCCO[C@@H](CN(C)C(=O)Nc2ccc(C(F)(F)F)cc2)[C@@H](C)CN([C@H](C)CO)C(=O)c2cc(NC(=O)C3CCCCC3)ccc2O1	101*	-69	-3	107*	76	14	-5
SMILES	T cruzi growth-1	Pf Dd2 growth	C diff HTS	T cruzi growth-2	T cruzi growth-3	3T3 cytotox	NIH3T3 tox 2
CN1C(=O)c2cc(NC(=O)NC3CCCC3)ccc2OC[C@@H]2O[C@H](CC(=O)O)CC[C@H]21	-36	-51	-1	x	x	x	x
Cc1ccc(S(=O)(=O)Nc2ccc3c(c2)C(=O)N([C@H](C)CO)C[C@@H](C)[C@H](CN(C)CC2CCCCC2)OCCCC[C@@H](C)O3)cc1	u	-63	10	102*	85	27	104*
C[C@@H]1CCCCO[C@@H](CN(C)C(=O)Nc2ccc3c(c2)OCO3)[C@@H](C)CN([C@H](C)CO)C(=O)c2cc(N(C)C)ccc2O1	96*!	-6	5	41	-8	-10	-9
C[C@H](CO)N1C[C@H](C)[C@@H](CN(C)Cc2ccc3c(c2)OCO3)Oc2c(NC(=O)c3ccncc3)cccc2C1=O	99*	3	-4	104*	89	-1	35*
CC(C)C#Cc1ccc2c(c1)O[C@H](CN(C)C(=O)c1cccc(F)c1)[C@@H](C)CN([C@H](C)CO)S2(=O)=O	u	-60	20	106*	71	13	u
C[C@H]1CN([C@@H](C)CO)C(=O)c2cc(C#Cc3ccccc3F)cnc2O[C@@H]1CN(C)S(C)(=O)=O	70	-20	x	x	x	x	x
O=C(Nc1ccc(F)cc1)Nc1ccc2c(c1)[C@@H]1C[C@H](CC(=O)N3CCOCC3)O[C@@H](CO)[C@@H]1O2	13	10	7	x	x	x	x
CC(C)NC(=O)N(C)C[C@H]1OCCCC[C@@H](C)Oc2ccc(NC(=O)c3ccncc3)cc2C(=O)N([C@@H](C)CO)C[C@@H]1C	-22	x	-4	x	x	x	x
COc1ccc(NC(=O)Nc2cccc3c2O[C@@H](CN(C)Cc2ccc(C(=O)Nc4ccccc4N)cc2)[C@H](C)CN([C@H](C)CO)C3=O)cc1	u	-70	-3	94	86	14	65*
Cc1ccc(S(=O)(=O)N(C)C[C@H]2Oc3c(NC(=O)c4nc5ccccc5s4)cccc3C(=O)N([C@H](C)CO)C[C@@H]2C)cc1	105	-79	-8	x	x	x	x
OC[C@@H]1Nc2ccc(C#Cc3ccccc3)cc2[C@H]2[C@@H]1CCN2Cc1nccs1	u	-40	47	99*	107*	31	99*

Bioassay records as filed in PubChem BioAssay.
